# Measurements published in PubChem BioAssay (Tox21).
# Inconclusive results are not listed. Where a call stands in place of a potency, no number is given. More than one record can exist for a structure, and the calls need not agree. Active and inactive are the calls of the source. The call rests on the fitted dose curve; in most records, active means well fitted cell-killing curve with a large enough effect in the repeat runs; inconclusive means weak or mixed curves, or effect the other way; inactive means flat fitted curve, though single readings scatter.
# Test: Caspase-3/7 induction in HepG2 cells by small molecules, qHTS cell viability counter screen (AID 1346981); further: nearly all actives have a fitted effect of over 30% in size
# Conditions: CellTiter-Fluor fluorescence, 17 h; series mostly up to 92.4 µM
# Text: U.S. Tox21 Program National Center for Advancing Translational Sciences [NCATS] NIH Chemical Genomics Center [NCGC] U.S. Environmental Protection Agency [EPA] National Institutes of Environmental Health Sciences [NIEHS] National Toxicology Program [NTP] U.S. Food and Drug Administration [FDA] Tox21 Assay Overview: Apoptosis is a process of programmed cell death and plays a central role in the development of multicellular organisms. It is a highly regulated process and induces cell death by activating caspases, which are the members of cysteine aspartic acid-specific protease (caspase) family. Caspases involved in apoptosis are classified by their mechanism of action as initiator caspases (caspase-2, -8, -9 and -10) and executioner caspases (caspase-3, -6, and -7). Inhibition of apoptosis results in number of cancers, autoimmune diseases, inflammatory diseases and viral infection. To identify small molecule compounds that induce apoptosis, a homogeneous, luminescent Caspase-Glo 3/7 assay was used. Wild type HepG2 cells were used to screen Tox21 libraries for identifying caspase-3/7 activity inducers. Also cytotoxicity of the compounds was tested in parallel by measuring the cell viability using CellTiter-Fluor assay system in the same wells.
# Tox21 Assay Protocol Summary: HepG2 cells were dispensed at 2,000 per well in 5uL of culture medium into white solid bottom 1536-well plates (Corning Life Sciences, Corning, NY) using a Multidrop Combi (Thermo Scientific, Waltham, MA) dispenser. The assay plates were incubated at 37 C and 5% CO2 for 5hr, and then 23nL of compounds dissolved in DMSO and positive control were transferred using a Pintool station ([…], San Diego, CA). The assay plates were incubated at 37C and 5% CO2 for 17hr. For cytotoxicity read, after 16hr incubation at 37C, 1uL CellTiter-Fluor reagent (Promega Corporation, Madison, WI) was added to each well of the assay plates using Flying Reagent Dispenser (FRD, Aurora Discovery, San Diego, CA). After 1hr incubation at 37C and 5% CO2, the fluorescence signal was quantified using a ViewLux plate reader (PerkinElmer, Shelton, CT).
# Potency means the concentration at half of the fitted maximal effect.
row,Structure (SMILES),Potency
1,CCC[CH2][Sn]([Cl])([Cl])[Cl],inactive
2,Cc1[nH]c(=O)n(C(C)(C)C)c(=O)c1Cl,inactive
3,CON(C)C(=O)Nc1ccc(Cl)c(Cl)c1,inactive
4,C#CC(C)(C)NC(=O)c1cc(Cl)cc(Cl)c1,inactive
5,O=NN1CCCCCCC1,inactive
6,Nc1c(Cl)c(Cl)nc(C(=O)O)c1Cl,inactive
7,CC(Oc1ccc(Cl)cc1Cl)C(=O)O (stereo not given),inactive
8,C1CC2OC2CC1C1CO1 (stereo not given),inactive
9,c1ccc2c(c1)oc1ccccc12,inactive
10,Nc1ccc(Br)cc1,inactive
11,COP(N)(=O)SC (stereo not given),inactive
12,Cc1cc(-c2cc(C)c(N)c(C)c2)cc(C)c1N,inactive
13,CCNc1nc(NC(C)(C)C)nc(SC)n1,inactive
14,OC(O)C(Cl)(Cl)Cl,inactive
15,[O-][Cl+2]([O-])O,inactive
16,CNC(=O)Oc1ccccc1OC(C)C,inactive
17,CC(Br)C(=O)O (stereo not given),inactive
18,c1ccc(OP(Oc2ccccc2)Oc2ccccc2)cc1,inactive
19,CC(C#N)CCC#N (stereo not given),inactive
20,CN=C=S,inactive

row,Structure (SMILES),Potency
1,CC(C)(C)OOC(C)(C)C,inactive
2,Clc1ccc(Cl)cc1,4.32 µM (active) and inactive
3,CCCCCOC(=O)c1ccccc1C(=O)OCCCCC,inactive
4,CN(N=O)c1ccccc1,inactive
5,Clc1cccc(Cl)c1Cl,inactive
6,C[C@]12CC[C@H]3[C@@H](CC[C@@]45O[C@@H]4C(O)=C(C#N)C[C@]35C)[C@@H]1CC[C@@H]2O,inactive
7,CC(C)=C[C@@H]1[C@@H](C(=O)OCc2coc(Cc3ccccc3)c2)C1(C)C,inactive
8,CC1C=[C-]C=C1.[C-]#[O+].[C-]#[O+].[C-]#[O+].[Mn],inactive
9,CCCCN(CC)C(=O)SCCC,inactive
10,CC(C)C#N,inactive
11,O=NN1CCCC1,inactive
12,CCCCN(CCCC)SN(C)C(=O)Oc1cccc2c1OC(C)(C)C2,inactive
13,CC(NC(C)(C)C)C(=O)c1cccc(Cl)c1 (stereo not given),inactive
14,CC1OC(C)OC(C)O1 (stereo not given),inactive
15,O=c1n(Cl)c(=O)n(Cl)c(=O)n1Cl,inactive
16,CCCN(CCC)N=O,inactive
17,CC(C)OC(=O)Nc1cccc(Cl)c1,inactive
18,CCOP(=S)(OCC)Oc1cnc2ccccc2n1,inactive
19,C=CCO,inactive
20,CN(C)[C@@H]1C(=O)C(C(N)=O)=C(O)[C@@]2(O)C(=O)C3=C(O)c4c(O)cccc4[C@@](C)(O)[C@H]3C[C@@H]12,inactive
